AC50 and outcome data for 14 compounds are collected here from PubChem BioAssay (EPA / NIEHS).

For assay [1], the system named is IYD (gene 389434). The assay can be described thus: CCTE_GLTED_hIYD: CCTE's human Iodotyrosine Deiodinase (xIYD) Inhibition Assay, Great Lakes Toxicology and Ecology Division (GLTED) Lab (AID 2284317).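 Also: cell-free human IYD enzyme made in baculovirus insect cells; iodide freed from monoiodotyrosine measured by cerium arsenite color change at 420 nm.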 In short, it runs like this:
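Absorbance change at 420 nm from the iodide-catalysed cerium-arsenic reaction reports free iodide released by human IYD from monoiodotyrosine. Enzyme, substrate and chemical are incubated 3 h; loss of signal is fitted relative to DMSO baseline.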

Assay [2] can be described thus: VALA_TUBHUV_Agonist_CellCount: Viability Assessment in the VALA Sciences human Umbilical Vein Endothelial Tubule Formation (TUBHUV) Agonism Assay (AID 2284309). In outline:
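HUVEC co-cultured 1:3 with HDF for 3 days in 10 ng/ml VEGF, then compounds added in VEGF medium for a further 3 days (72 h). Nuclear-stain/CD31 imaging cell count. Positive-direction fit versus 0.1% DMSO vehicle.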

A short description of assay [3]: VALA_TUBHUV_Antagonist_CellCount: Viability Assessment in the VALA Sciences human Umbilical Vein Endothelial Tubule Formation (TUBHUV) Antagonism Assay (AID 2284310). In outline: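 HUVEC co-cultured with HDF (1:3) 3 days in 10 ng/ml VEGF, then 3 days with compounds in VEGF medium. Fixed, nuclear stain and CD31 immunofluorescence, imaged; cell counts fitted versus 0.1% DMSO, loss of signal read as lower viability.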

Assay [4] is described as follows: VALA_MIGHUV2_CellCount: Viability Assessment in the VALA Sciences human Umbilical Vein Endothelial Cell Migration (MIGHUV) Assay, Area of Scratch Wound after Recovery (AID 2284314). In outline:
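Scratch-wounded HUVEC monolayers received test chemical within 30 min, 6-point concentration response in triplicate, 0.1 % DMSO vehicle. After 24 h wound recovery, fixed cells were Hoechst-stained and nuclei imaged; loss of signal versus DMSO indicates reduced viability.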

A short description of assay [5]: VALA_TUBIPS_Agonist_TubuleLength: VALA Sciences human iPS-derived Endothelial Tubule Formation (TUBIPS) Agonism Assay (AID 2284311). In outline:
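Human iPS-derived endothelial cells were exposed to compound for 72 h. Tubule formation was imaged by high-content fluorescence and scored as gain of signal relative to DMSO vehicle (agonist mode).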

The nature of assay [6]: VALA_MIGHUV2_Bcatenin: VALA Sciences human Umbilical Vein Endothelial Cell Migration (MIGHUV) Assay, Nuclear Translocation of beta-Catenin after Recovery (AID 2284315). In short, it runs like this: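 HUVEC (4000 cells/well) scratch-wounded, dosed within 30 min over 6 concentrations in triplicate, recovered 24 h. After fixation, Hoechst and anti-beta-catenin immunofluorescence imaged for nuclear CTNB. Gain of signal versus 0.1% DMSO.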

Assay [7] in a line: VALA_MIGHUV2_WoundArea: VALA Sciences human Umbilical Vein Endothelial Cell Migration (MIGHUV) Assay, Area of Scratch Wound after Recovery (AID 2284316). In outline: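 HUVEC seeded at 9000 cells/well, scratched after 24 h; test chemical added within 30 min, 6-point concentration response in triplicate (0.1% DMSO vehicle). After 24 h wound recovery, cells fixed and Hoechst-stained nuclei in wound area imaged; Cytochalasin D reference control.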

Assay [8] can be described thus: IUF_NPC2a_radial_glia_migration_120hr: Leibniz Research Institute for Environmental Medicine (IUF) 120-hour Neural Progenitor Cell Migration Assay for Radial Glia Migration (NPC2a) (AID 2284298; active = hit-call score of the fitted dose curve at least 0.9, where 1 is the maximum; inactive = score below 0.9). In short, it runs like this:
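Readout: distance in um from sphere core edge to migration-area edge, derived from Hoechst nuclei density with a threshold-defined polynomial boundary. Spheres: hNPC, GW 16-19, 0.3 mm, on PDL/laminin; exposure 5 days; DMSO is baseline.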

Assay [9] in a line: IUF_NPC2a_radial_glia_migration_72hr: Leibniz Research Institute for Environmental Medicine (IUF) 72-hour Neural Progenitor Cell Migration Assay for Radial Glia Migration (NPC2a) (AID 2284299; active = hit-call score of the fitted dose curve at least 0.9, where 1 is the maximum; inactive = score below 0.9). In outline: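 Primary hNPC spheres, fetal brain GW 16-19, on PDL/laminin; DMEM/F12 3:1 + 1% N2. Compound dosed day 0, 7 conc. + SC, half-medium refresh day 3. 72 h brightfield, migration distance core-to-front (um), 4 directions averaged.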

Assay [10] can be described thus: IUF_NPC2b_neuronal_migration_120hr: Leibniz Research Institute for Environmental Medicine (IUF) 120-hour Neural Progenitor Cell Migration Assay for Neuron Migration (NPC2b) (AID 2284300; active = hit-call score of the fitted dose curve at least 0.9, where 1 is the maximum; inactive = score below 0.9). In outline:
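Read-out is mean distance from sphere edge to each TUBB3-positive neuron at 120 h, expressed relative to radial glia migration distance and to DMSO baseline. Single 0.3 mm human NPC spheres differentiated on laminin under continuous compound exposure.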

Assay [11] in a line: IUF_NPC3_neuronal_differentiation_120hr: Leibniz Research Institute for Environmental Medicine (IUF) 120-hour Neuronal Differentiation Assay (NPC3) (AID 2284301; active = hit-call score of the fitted dose curve at least 0.9, where 1 is the maximum; inactive = score below 0.9). In outline: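 Primary human fetal neural progenitor spheres (GW 16-19, 0.3 mm) plated on poly-D-lysine/laminin in N2 medium, exposed from day 0 for 120 h with half-medium refresh at day 3. TUBB3+ cells as percent of Hoechst nuclei in migration area; DMSO baseline.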

Assay [12] can be described thus: IUF_NPC4_neurite_length_120hr: Leibniz Research Institute for Environmental Medicine (IUF) 120-hour Neuronal Morphology Assay for Neurite Length (NPC4) (AID 2284302; active = hit-call score of the fitted dose curve at least 0.9, where 1 is the maximum; inactive = score below 0.9). In short, it runs like this: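 Human fetal cortex (GW 16-19) neural progenitor spheres, 0.3 mm, were plated on poly-D-lysine/laminin in N2 differentiation medium and exposed from day 0 for 120 h, half-feeding at day 3. Mean TUBB3+ neurite length (µm) came from skeletonized images, relative to DMSO.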

Assay [13] can be described thus: IUF_NPC5_oligodendrocyte_differentiation_120hr: Leibniz Research Institute for Environmental Medicine (IUF) 120-hour Oligodendrocyte Differentiation Assay (NPC5) (AID 2284304).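 Also: primary human fetal neural progenitor spheres plated to migrate and differentiate; share of O4-positive cells among Hoechst nuclei found by CNN image analysis.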 In short, it runs like this:
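Oligodendrocyte differentiation was scored after 120 h as the O4-positive share of Hoechst-stained nuclei across the neurosphere migration area, using a trained convolutional neural network on high-content fluorescence images. Human fetal neural progenitor spheres were dosed from day 0, normalised to DMSO.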

Assay [14] in a line: IUF_NPC4_neurite_area_120hr: Leibniz Research Institute for Environmental Medicine (IUF) 120-hour Neuronal Morphology Assay for Neurite Area (NPC4) (AID 2284305). In short, it runs like this: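 Human fetal cortex-derived neural progenitor spheres (0.3 mm, GW 16-19) plated on poly-D-lysine/laminin in N2 differentiation medium and exposed from day 0 for 120 h across 7 concentrations plus solvent control. Neurite area is mean pixel area per TUBB3-positive neuron via skeletonization, analysed relative to DMSO.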

Assay [15] in a line: IUF_NPC2-5_cytotoxicity_72hr: Cytotoxicity Assessment at 72 hours in the Leibniz Research Institute for Environmental Medicine (IUF) Neural Progenitor Cell Migration and Differentiation Assay for Cytotoxicity (NPC2-5) (AID 2284306).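 Also: LDH release into supernatant measured by resorufin fluorescence marking membrane damage.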 In short, it runs like this: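 Human fetal (GW 16-19) neural progenitor spheres, 0.3 mm, plated on poly-D-lysine/laminin in N2 differentiation medium and exposed from day 0 to 7 concentrations plus solvent control (DMSO ≤0.1%). LDH-dependent resazurin-to-resorufin fluorescence in supernatant at 72 h.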

Assay [16] is described as follows: IUF_NPC2-5_cytotoxicity_120hr: Cytotoxicity Assessment at 120 hours in the Leibniz Research Institute for Environmental Medicine (IUF) Neural Progenitor Cell Migration and Differentiation Assay (NPC2-5) (AID 2284307).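 As to AC50: LDH released into supernatant as membrane damage marker via resorufin fluorescence.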 In outline: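 Sphere plating starts differentiation and exposure together at day 0. Compound solution is half-replaced on day 3. At 120 h, medium supernatant is taken for an LDH membrane-integrity read based on resazurin reduction to resorufin fluorescence.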

Assay [17] in a line: IUF_NPC2-5_cell_number_120hr: Cell Number Assessment at 120 hours in the Leibniz Research Institute for Environmental Medicine (IUF) Neural Progenitor Cell Migration and Differentiation Assay (NPC2-5) (AID 2284308; active = hit-call score of the fitted dose curve at least 0.9, where 1 is the maximum; inactive = score below 0.9;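 also: count of Hoechst-stained nuclei in migration zone around plated human neural progenitor spheres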). In outline: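 hNPC spheres, one per well, PDL/laminin, N2 medium, 37C, 5% CO2. Dosing day 0 → half-medium change with fresh compound day 3 → fix 120 h. Readout: Hoechst+ nuclei count, migration area; 7 concentrations plus solvent control.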

Assay [18] can be described thus: IUF_NPC2-5_viability_120hr: Viability Assessment at 120 hours in the Leibniz Research Institute for Environmental Medicine (IUF) Neural Progenitor Cell Migration and Differentiation Assay (NPC2-5) (AID 2284312; active = hit-call score of the fitted dose curve at least 0.9, where 1 is the maximum; inactive = score below 0.9). In outline: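 Human fetal (GW 16-19) neural progenitor spheres of 0.3 mm were plated on poly-D-lysine/laminin in N2 differentiation medium and exposed from day 0 for 120 h, with half-medium refresh at day 3. Viability was read as alamar blue resazurin-to-resorufin fluorescence against DMSO.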

The nature of assay [19]: CCTE_Mundy_HCI_iCellGluta_NOG_NeuriteLength: CCTE's Neurite Outgrowth Assay in iCellGluta cells for Neurite Length, Mundy Lab (AID 2284318). In outline:
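Automated high-content imaging of betaIII-tubulin (Alexa Fluor-488) and Hoechst-stained cells gave neurite length, normalized to the DMSO baseline.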

A short description of assay [20]: VALA_TUBIPS_Antagonist_TubuleLength: VALA Sciences human iPS-derived Endothelial Tubule Formation (TUBIPS) Antagonist Assay (AID 2284313). In short, it runs like this: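 Cells grown 3 days with 10 ng/ml VEGF, then exposed to compounds in VEGF medium for another 3 days. After fixation, nuclear stain and CD31 immunofluorescence imaging gave mean total tubule length against 0.1% DMSO; suramin (100 uM) inhibition control.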

Records with an inconclusive call do not appear. Active and inactive are the calls of the source. The calls were made as follows, unless noted: active = hit-call score of the fitted dose curve at least 0.9, where 1 is the maximum; inconclusive = response in the unintended direction; inactive = score below 0.9.

Consider `O=Cc1ccccc1C=O`, for which the AC50 – broadly, the midpoint of the concentration-response curve, whichever way the signal moves – in assay [1] was 60.2 µM (active).

With `CCCCCCCCCCCCCCOS(=O)(=O)O`, the AC50 in assay [1] is 29.6 µM (active).

For the compound `CCCCC(CC)COP(=O)(OCC(CC)CCCC)OCC(CC)CCCC` (centres undefined), the compound was called inactive in [2], in [3] and in assay [4].

With `O=C1OC(c2ccc(O)cc2)(c2ccc(O)cc2)c2ccccc21`, the call in assay [2], in assay [3], in [5], in [6] and in assay [7] was inactive.

Turning to `OCC(O)CO`, the compound was called inactive in assay [8], in [9], in assay [10], in assay [11], in [12] and in assay [13]. The call in assay [14], in assay [15], in assay [16], in assay [17], in assay [18] and in [19] was inactive.

Take `O=C1NC(=O)C(c2ccccc2)(c2ccccc2)N1`: the compound was classed as inactive in [8], in assay [9], in assay [10], in assay [11], in [12] and in assay [13]. The call in assay [14], in [15], in [16], in [17] and in [18] was inactive.

`CCN(CC)CCOc1ccc(C(=C(Cl)c2ccccc2)c2ccccc2)cc1`: the AC50 in assay [1] was 16 µM (active).

With `Cc1ccc(-c2cc(C(F)(F)F)nn2-c2ccc(S(N)(=O)=O)cc2)cc1`, the compound was called inactive in assay [2], in [3], in assay [5], in assay [4] and in assay [7].

In the case of `S=c1[nH]c2ccccc2s1`, in [1], the result was inactive.

For `CC(=O)CC(c1ccccc1)c1c(O)c2ccccc2oc1=O` (centres undefined), the result in assay [8], in [9], in assay [10], in assay [11], in assay [12] and in [13] was inactive. For the same compound, the outcome in [14], in assay [15], in assay [16], in [17], in assay [18] and in assay [19] was inactive.

As for `CN(C)CCCN1c2ccccc2Sc2ccc(Cl)cc21`, the AC50 in assay [8] is 14.2 µM (active); in [9], 15.1 µM (active); in assay [10], 15 µM (active); in assay [11] it was 7.59 µM (active); in assay [12], 6.02 µM (active); in assay [13], 0.756 µM (active). For the same compound, the half-maximal activity concentration (AC50) in [14] is 8.38 µM (active); in assay [15], 15.3 µM (active); in assay [16], 5.75 µM (active); in assay [17], 12.8 µM (active); in assay [18], 10.9 µM (active).

Regarding `Cc1c(C)c2c(c(C)c1O)CCC(C)(COc1ccc(CC3SC(=O)NC3=O)cc1)O2` (centres undefined), the AC50 in assay [1] is 94.7 µM (active).

With `Nc1nc(Cl)nc2c1ncn2[C@H]1C[C@H](O)[C@@H](CO)O1`, the AC50 was 1.56 µM (active) in assay [2], 1.78 µM (active) in [20], 2.48 µM (active) in assay [4] and 28.9 µM (active) in assay [7]. Besides, the compound was called inactive in [3] and in [6].

In the case of `COC(=O)[C@H]1[C@H]2C[C@@H]3c4[nH]c5cc(OC)ccc5c4CCN3C[C@H]2C[C@@H](OC(=O)c2cc(OC)c(OC)c(OC)c2)[C@@H]1OC`, the compound was called inactive in [2], in assay [5], in assay [4] and in assay [7].
